Assay results from PubChem BioAssay (NCATS).
Results filed as inconclusive are left out. Unmarked numbers belong to inactive results. Calls of active or inactive are those of the source. Calls follow the shape of the dose curve; as a rule, active = well fitted inhibition curve with a large enough effect in the signal ratio, with a control signal flat (not every such curve was filed as active); inconclusive = small, poorly fitted or top-dose-only effect, or effect the other way, or a change in a side signal; inactive = no such curve, though single readings can be large or run the other way; the % refers to the signal ratio.

target: Peroxisome proliferator-activated receptor delta (Homo sapiens) (UniProt Q03181); test: qHTS assay for small molecule antagonists of peroxisome proliferator-activated receptor delta signaling (AID 588535); settings: HEK293T PPARd-UAS-bla, beta-lactamase FRET ratio, 18 h; series mostly up to 76.7 µM; activity change, negative = inhibition: at the top concentration
Sequence (Q03181 whole entry, looked up): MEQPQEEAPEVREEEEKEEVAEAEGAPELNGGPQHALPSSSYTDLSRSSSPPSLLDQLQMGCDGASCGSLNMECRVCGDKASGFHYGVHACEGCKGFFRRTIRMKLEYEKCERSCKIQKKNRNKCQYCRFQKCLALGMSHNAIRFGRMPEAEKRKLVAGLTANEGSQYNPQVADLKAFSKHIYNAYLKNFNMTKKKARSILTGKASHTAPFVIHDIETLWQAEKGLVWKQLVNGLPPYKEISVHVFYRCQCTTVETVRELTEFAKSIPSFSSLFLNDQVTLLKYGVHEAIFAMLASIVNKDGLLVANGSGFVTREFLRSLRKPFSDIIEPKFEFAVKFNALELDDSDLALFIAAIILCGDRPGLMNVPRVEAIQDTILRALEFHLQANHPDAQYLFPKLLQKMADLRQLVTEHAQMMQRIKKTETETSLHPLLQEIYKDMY
Description: NIH Chemical Genomics Center [NCGC] U.S. Environmental Protection Agency [EPA] National Institutes of Environmental Health Sciences [NIEHS] National Toxicology Program [NTP] NCGC Assay Overview The Peroxisome proliferator-activated receptors (PPARs) are lipid-activated transcription factors of the nuclear receptor superfamily with three distinct subtypes namely PPAR alpha, PPAR delta (also called PPAR beta) and PPAR gamma. All these subtypes heterodimerizes with Retinoid X receptor (RXR) and have different physiological functions. […] This role of PPAR delta implicates the potential use of its ligands in the treatment of metabolic disorders.
NCGC Assay Protocol Summary Using a beta-lactamase reporter-gene under control Peroxisome Proliferator-Activated Receptor delta (PPAR-delta) response element, a cell-based assay [GeneBLAzer (PPAR-delta-UAS-bla assay developed by Invitrogen] was used to measure PPAR-delta ligands signaling. GeneBLAzer PPAR-delta-UAS-bla HEK293T cells were used with assay medium containing 2% charcoal/dextran FBS. The assay was performed in clear bottom black Greiner 1536-well plates. Library compounds were measured for their ability to inhibit the reporter gene activity. Compounds were screened in a titration series in 1536-well format. The fluorescence intensity (405 nm excitation, 460/530 nm emission) was measured using an EnVision plate reader. […] Concentration-response titration points for each compound were fitted to the Hill equation yielding concentrations of half-maximal inhibition (IC50) and maximal response (efficacy) values. qHTS protocol for PPAR-delta beta-lactamase assay in antagonist mode [Step] [Parameter] [Value] [Description] 1. Reagent; 5 uL; 4000 cells/well 2. Incubation; 37 C for 5 hrs 3. Compounds; 23 nL; 0.59 nM to 92 uM 4. […] Incubation; 37 C for 18 hrs 7. Detection reagent; 1 uL of CCF4-dye 8. Incubation; RT for 2 hrs 9. Detection; Fluorescence; Envision plate reader

Structure (SMILES) | outcome | activity change, negative = inhibition [%]
CCc1cc(C(N)=S)ccn1 | inactive | –
O=C(N[C@H](CO)[C@H](O)c1ccc([N+](=O)[O-])cc1)C(Cl)Cl | inactive | –
CC(=O)Oc1ccccc1C(=O)Nc1ncc([N+](=O)[O-])s1 | – | -78.4
N=C(N)c1ccc(OCCCCCOc2ccc(C(=N)N)cc2)cc1 | – | -21.2
S=P(N1CC1)(N1CC1)N1CC1 | – | 1.51
Cc1ccnc2c1NC(=O)c1cccnc1N2C1CC1 | – | -2.21
Cc1noc(NS(=O)(=O)c2ccc(N)cc2)c1C | inactive | –
Cc1ncc([N+](=O)[O-])n1CCO | – | -16.9
NC(N)=NC(N)=NCCc1ccccc1 | inactive | –
NNC(=O)c1ccncc1 | – | -1.51
CC1=NN(c2ccccc2)C(=O)C1 | – | 9.54
Nc1nc(N)c2nc(CNc3ccc(C(=O)NC(CCC(=O)O)C(=O)O)cc3)cnc2n1 (configuration not stated) | – | 12.4
